Experimental findings from PubChem BioAssay AID686979 (National Center for Advancing Translational Sciences (NCATS), 2013) are described below.

“And” between values parts separate entries of the source, which are not always exact repeats. Equal entries are not always repeated. The whole screen tested about 420,000 compounds, of which about 50,000 (12%) were called active. Another 26% or so got no clear call; they are omitted. Only a selection was taken, and actives are over-represented in it overall. A number with no mark means an inactive call. The call rests on the fitted dose curve; in most records, active means well fitted inhibition curve with a large enough effect; inconclusive means small, poorly fitted or top-dose-only effect; inactive means flat fitted curve, though single readings scatter.
On the % scale 0 is the no-effect control and ±100 the full control effect; potency means the concentration at half of the fitted maximal effect.

A short description of this test: qHTS for Inhibitors of human tyrosyl-DNA phosphodiesterase 1 (TDP1): qHTS in cells in presence of CPT. Further: nearly all actives have a fitted effect of over 55% in size. Particulars: chicken DT40 Tdp1-/-;hTDP1 cells + 20 nM CPT, ATP luminescence, 48 h; series mostly up to 46.2 µM; activity change, negative = growth inhibition: at the top concentration. The text has this: Human tyrosyl-DNA phosphodiesterase 1 (TDP1) is a novel repair gene, and we propose to use it as a new target for anticancer drug development. TDP1 is not an essential protein, but under treatment with topoisomerase I poison (camptothecin: CPT), TDP1 works as a critical factor for cell survival. To directly identify novel TDP1 inhibitors active in a cellular environment, we have knocked-out the Tdp1 gene in chicken DT40 cells (Tdp1-/-) and generated a complemented counterpart cells that contains a stable transfection of the human TDP1 gene (Tdp1-/-;hTDP1 cells). For the primary screen, Tdp1-/-;hTDP1 cells will be exposed to small molecules in the presence or absence of CPT, and their growth kinetics will be evaluated after 48 hours by measuring ATP activity. […] The hit compounds will then be evaluated in the presence or absence of CPT using Tdp1-/- cells. […] In tertiary assays, biochemical gel-based assays will be used to assess whether the hit compounds specifically target TDP1. To this end, we have screened this cell line against the MLSMR in two primary screens. In one screen we add CPT and in the other we screen in the absence of CPT; this AID represents the screen where CPT was present. NIH Chemical Genomics Center [NCGC] NIH Molecular Libraries Probe Centers Network [MLPCN] MLPCN Grant: MH095538 Assay Submitter (PI): Yves Pommier, NCI
DT40-hTDP1 cells with 20 nM Camptothecin (add 20 microL of 1 mM CPT stock in 1 L of cell culture medium) were dispensed at 400 cells/5microL/well in tissue culture treated 1536-well white wall/solid bottom assay plates (Greiner Bio-One North America, NC, U.S.A.) using a Multidrop Combi 8 channel dispenser (Thermo Fisher, Waltham, MA, USA). 23 nL compounds and controls were transferred using the pin tool (Kalypsys, San Diego, CA, USA) to the assay plates. The assay plates were then incubated at 37 masculineC for a minimum 48 hr. Three microL of Cell Titer Glo solution was added to the plates and incubated at RT in dark for 30 min. Luminescence was read using ViewLux (Perkin Elmer) with 1 sec exposure slow speed, high gain and 2x binning.
(In general: qHTS replaces the single test concentration by a dilution series.)
`Cc1nnc(NC(=O)/C=C/c2ccco2)s1`: the “activity change, negative = growth inhibition” value was 2.69%.

For the compound `CCN(Cc1ccccc1)C(=O)c1cn(-c2cccc(OC)c2)c(=O)c2ccccc12`, the Potency is 18.4 µM (active). In the case of `CCOc1cccc(-c2nnc(SCC(=O)NC3CC3)n2C)c1`, the “activity change, negative = growth inhibition” value is -19.7%. Turning to `Cn1c(=O)[nH]c2c(c(C(=O)O)nn2C)c1=O`, the “activity change, negative = growth inhibition” value is 25.9%. Turning to `C=C1C(=C/C=C2\CCC[C@]3(C)[C@@H]([C@H](C)CCCC(C)(C)O)CC[C@@H]23)C[C@@H](O)C[C@@H]1O`, the Potency is 9.44 µM (active). `CCOC(=O)[C@]12CCCC=C1N(CCC1=CCCCC1)C(=O)[C@H](CC(=O)N1CCOCC1)C2`: the “activity change, negative = growth inhibition” value was -80.8%. Still for that read-out and setting: the result for `Cc1ccc(-c2nnc3c4ccccc4c(C)nn23)cc1NC(=O)c1cccc(Br)c1` reads -2.49%. Turning to `CCN(CC)C(=O)COc1coc(CN2CCN(Cc3ccccc3)CC2)cc1=O`, the “activity change, negative = growth inhibition” value is -2.36%. Regarding `O=C(COc1coc(CN2CCN(c3ccccc3)CC2)cc1=O)N1CCc2ccccc21`, the “activity change, negative = growth inhibition” value was -5.85%. Still for that read-out and setting: next, `Cc1cc(NC(=O)c2ccc(F)cc2)ccc1NC(=O)c1ccco1`: -1.79%.

With `O=C(COC(=O)c1c2c(nc3ccccc13)CCCC2)c1ccc(Br)s1`, the Potency is 8.2 µM (active).

For the compound `NS(=O)(=O)c1ccc(CNC(=O)c2cccc(Oc3ccccc3)c2)cc1`, the “activity change, negative = growth inhibition” value is -12.6%. Take `COc1ccc(-c2nc(N)sc2C2(O)C(=O)Nc3c(Br)cc(F)cc32)cc1OC` (configuration not stated): the “activity change, negative = growth inhibition” value is 0.824%.

`O=C(CO/N=C/c1ccccc1OC(F)F)NC1CCCC1`: the “activity change, negative = growth inhibition” value was 3.7%.

As for `COc1ccc(CNC(=O)[C@H](Cc2c[nH]c3ccccc23)NC(C)=O)cc1OC`, the “activity change, negative = growth inhibition” value was 2.69%. On the same count and under the same terms, next, `CCOc1ccc(N(CC)C(=O)C2CCN(S(=O)(=O)c3cccc4nonc34)CC2)cc1`: -25.8%. Same read-out and setting: the result for `Cc1csc(NC(=O)CSc2nnc(-c3cccnc3)o2)n1` reads -4.05%. Turning to `Cc1nc2c(OCc3ccc(Cl)cc3Cl)cccn2c1N(C)CC1CC1`, the Potency was 16.4 µM (active). Consider `Cc1ccnc(SCC(N)=O)n1`, for which the “activity change, negative = growth inhibition” value was -14.1%. On the same count and under the same terms, next, `COP1(=O)C[C@@H](O)[C@@H](O)[C@@H](COCc2ccccc2)O1` (some centres not stated): 13.7%. The same measure, in the same setting: the result for `Cc1ccccc1Cn1nc(C)c(NC(=O)C(F)(F)F)c1C` reads 7.52%. `CCC(C)[C@H]1COCCS(=O)(=O)N1Cc1ccc(C)cc1` (some centres not stated): the “activity change, negative = growth inhibition” value was -18.2%. In the case of `C=Cc1ccc(C(=O)N2CCCC(CCC(=O)N3CCN(c4ccccn4)CC3)C2)cc1` (configuration not stated), the “activity change, negative = growth inhibition” value is -17.8%. Same read-out and setting: the result for `CCc1nccn1S(=O)(=O)c1cc(Br)ccc1Br` reads -16.5%. As to `O=S(=O)(c1ccc(F)cc1)N1CCN=C1SCc1cccc(F)c1`, the “activity change, negative = growth inhibition” value was -27.5%. Still for that read-out and setting: the result for `CCn1cc(S(=O)(=O)c2cccc(C)c2)c(=O)c2cc(F)c(N3CCN(C)CC3)cc21` reads -15.2%. On the same count and under the same terms, the result for `CC(=O)Nc1ccc(S(=O)(=O)N(C)c2ccc(OCC(=O)OCC(=O)N3CCCCC3)cc2)cc1` reads 5.25%.

Take `CCCCn1nc(C(=O)N2CCc3ccccc32)c2ccccc2c1=O`: the Potency is 18.4 µM (active). `CCCCCCN1C[C@@H](O)[C@H](n2cc(COC(=O)c3ccccc3)nn2)C[C@@H]1c1ccc(Cl)cc1`: the “activity change, negative = growth inhibition” value is -19.1%. On the same count and under the same terms, next, `Cc1ccc(NC(=O)Nc2cccnc2)cc1`: 4.49%. In the case of `Cc1nc2ccc(S(=O)(=O)NC(C(=O)NCc3ccccc3Cl)C(C)C)cc2s1` (configuration not stated), the “activity change, negative = growth inhibition” value is 4.06%.

With `CCOC(=O)c1sc(NC(=O)/C=C/c2ccc(C(C)C)cc2)c(C(=O)OCC)c1C`, the “activity change, negative = growth inhibition” value was 5.17%. Take `Oc1cccc2ccc(/C=C/c3ccc(Br)s3)nc12`: the “activity change, negative = growth inhibition” value was -11.9%. On to `Cc1cccn2cc(-c3cccc(S(=O)(=O)N4CCCCC4)c3)nc12`, for which the “activity change, negative = growth inhibition” value was -24%. Still for that read-out and setting: next, `O=S(=O)(c1ccc(Br)cc1)c1nnn2c1nc(NC1CCCCCC1)c1sccc12`: -0.255%; `CCOc1ccc(S(=O)(=O)N(CC(=O)O)c2ccccc2)cc1`: -2.16%.

With `CC(C)c1cccc(C(C)C)c1Nc1cn[nH]c1`, the Potency was 14.6 µM (active). For `S=C(NN=Cc1ccccn1)Nc1ccccn1`, the Potency is 1.46 µM (active). For `COc1ccc(/C=N/S(=O)(=O)c2ccccc2)cc1OC`, the “activity change, negative = growth inhibition” value was 4.71%. On the same count and under the same terms, next, `O=C(Cn1nc(C(=O)O)c2ccccc2c1=O)Nc1ccc(F)cc1`: -16.6%. Same read-out and setting: next, `CCCCC1N2CC3([N+](=O)[O-])CN1CC([N+](=O)[O-])(C2)C3(C)C` (configuration not stated): -4.33%. In the case of `O=C(O)C(=Cc1ccccc1[N+](=O)[O-])c1ccccc1`, the “activity change, negative = growth inhibition” value was -1.61%. `CN(NC(=O)c1ccccc1)c1nc2ccccc2nc1C(F)(F)F`: the Potency was 8.2 µM (active).

For the compound `CCC(C(=O)NC1CCCC1)N(C(=O)Cn1nnc(-c2ccc(C)o2)n1)c1ccc(OC)c(OC)c1` (configuration not stated), the “activity change, negative = growth inhibition” value was 4.9%. With `CCc1ccc(-n2c(SCc3cc(=O)n4cc(Br)ccc4n3)nc3[nH]ncc3c2=O)cc1`, the Potency was 23.1 µM (active).

On to `Cc1ccc(S(=O)(=O)N[C@H]2CCC[C@@H]2O)cc1`, for which the Potency result was “inactive”. The same measure, in the same setting: the result for `Cc1ccc(-c2csc(N3CCN(c4cc5c(cc4Cl)nc(-c4ccncc4)n5CCOCCO)CC3)n2)cc1` reads 16.4 µM (active). `O=C(NNC(=O)c1cc(-c2ccccc2Cl)nc2ccccc12)c1csc(N2CCOCC2)n1`: the “activity change, negative = growth inhibition” value is -20.9%. On the same count and under the same terms, the result for `Cc1ccc2c(O)c(Cc3ccccc3)c(=O)[nH]c2n1` reads -7.61%; that for `CCCC(=O)Nc1ccc2c(c1)nc1n2CCSC1`, -0.992%; that for `CN(CC(=O)NC1CCCC1)S(=O)(=O)c1cnc[nH]1`, -1.63%. `COc1ccccc1C(=O)Nn1cnnc1`: the “activity change, negative = growth inhibition” value was 21.2%. Still for that read-out and setting: next, `CCc1cc(=O)oc2cc(C)cc(OCC(=O)N3CCC[C@@H]3C(=O)O)c12`: -1.07%; `COc1cc(=O)n2c(c1C(=O)NC(C)c1ccco1)CCN(Cc1cc(C)cc(C)c1)CC2` (configuration not stated): -2.45% [at 9.04 µM]; `CCOC(=O)CSc1nc2sc3c(c2c(=O)[nH]1)CC(C)(C)OC3`: -16.6%.

For `CCc1nc2c(OCc3ccc(C(=O)OC)cc3)cccn2c1N(C)C(=O)C(C)C`, the Potency is 20.6 µM (active). For `O=c1oc(/C=C/c2ccccc2)nc2ccccc12`, the “activity change, negative = growth inhibition” value was -3.35%. For `CCOC(=O)c1nc(Nc2ccc(C(=O)OC)cc2)c2ccccc2n1`, the Potency was 7.31 µM (active) and 16.4 µM (active). Take `O=C1/C(=C/c2cccs2)SC(=S)N1C1CCS(=O)(=O)C1` (configuration not stated): the Potency was 14.6 µM (active). As for `CC(C)OCCCNc1ncnc2c1[nH]c1ccc(F)cc12`, the Potency is 2.91 µM (active). For the compound `CCOc1ccc(NC(=O)CN(C)CC(=O)NC(C)c2ccccc2)cc1OCC` (configuration not stated), the “activity change, negative = growth inhibition” value is -9.01%. Still for that read-out and setting: the result for `COc1cc(S(=O)(=O)Nc2ncn[nH]2)ccc1Cl` reads 1.33%. Turning to `Cc1cc(C)c2c(-n3cccc3)c(NC(=O)OCc3ccccc3)sc2n1`, the “activity change, negative = growth inhibition” value is -26.1%. The same measure, in the same setting: the result for `CC(=O)Nc1ccc(NC(=O)CCCNC(=O)c2ccc(Cl)cc2)cc1` reads -1.54%; that for `Nc1ccccc1-c1nc2ccncc2[nH]1`, -25.7%. As for `COc1cccc(/C=N/Nc2ccc(Cl)nn2)c1`, the “activity change, negative = growth inhibition” value was -1.57%. The same measure, in the same setting: the result for `COc1ccc2ccccc2c1CNCc1ccccn1` reads -4.31%.
